Values joined by “and” are separate entries in the source; they are usually repeats but may differ in a detail not shown here. Identical values can stand only once. Inconclusive results are not listed. A number with no mark means an inactive call. Calls come from the whole dose curve; as a rule, active = well fitted inhibition curve with a large enough effect in the signal ratio, with a control signal flat (not every such curve was filed as active); inconclusive = small, poorly fitted or top-dose-only effect, or effect the other way, or a change in a side signal; inactive = no such curve, though single readings can be large or run the other way; the % refers to the signal ratio.

From PubChem BioAssay (NCATS) come the findings set out here.

The assay deals with Retinoic acid receptor RXR-alpha (Homo sapiens) (UniProt P19793). Nature of the assay: qHTS assay for small molecule antagonists of retinoid X receptor alpha signaling (AID 588546). To be noted: HEK293T RXRa-UAS-bla, beta-lactamase ratio, antagonist mode. The source says: NIH Chemical Genomics Center [NCGC] U.S. Environmental Protection Agency [EPA] National Institutes of Environmental Health Sciences [NIEHS] National Toxicology Program [NTP] NCGC Assay Overview The Retinoid X receptor (RXR), a nuclear hormone receptor is expressed in liver, spleen, placenta, epidermis, central nervous system. These receptors are able to form homo and heterodimers with other nuclear receptors and due to this heterodimerizing ability, RXR functions as master regulators producing diverse physiological effects. Three subtypes of RXR exist; alpha, beta and gamma. Retinoid X receptor alpha (RXR-alpha) has potential roles in metabolic signaling pathways, skin alopecia, dermal cysts, cardiac development, insulin sensitization etc. Therefore screening environmental chemicals on RXR-alpha signaling can be used for the studies focused on such therapeutic applications.
Chain of Retinoic acid receptor RXR-alpha (Homo sapiens) (P19793 whole entry, looked up): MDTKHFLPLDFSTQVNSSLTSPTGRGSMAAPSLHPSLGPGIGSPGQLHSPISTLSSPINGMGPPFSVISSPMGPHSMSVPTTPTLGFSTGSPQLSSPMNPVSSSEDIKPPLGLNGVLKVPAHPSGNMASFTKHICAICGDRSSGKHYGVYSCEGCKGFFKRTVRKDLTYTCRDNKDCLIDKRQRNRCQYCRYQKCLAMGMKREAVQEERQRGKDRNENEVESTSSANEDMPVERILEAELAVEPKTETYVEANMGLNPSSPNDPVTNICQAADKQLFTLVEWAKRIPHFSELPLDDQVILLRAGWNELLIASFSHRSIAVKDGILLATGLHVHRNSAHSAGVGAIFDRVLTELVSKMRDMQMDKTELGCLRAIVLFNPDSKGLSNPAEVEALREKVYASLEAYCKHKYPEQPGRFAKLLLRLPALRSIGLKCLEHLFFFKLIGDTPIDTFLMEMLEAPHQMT
NCGC Assay Protocol Summary Using a beta-lactamase reporter-gene under control of Retinoid X receptor--alpha (RXR-alpha) response element, a cell-based assay [GeneBLAzer (RXR-alpha -UAS-bla assay developed by Invitrogen] was used to measure RXR-alpha ligands signaling. GeneBLAzer RXR-alpha -UAS-bla HEK293T cells were used with assay medium containing 2% charcoal-stripped FBS. The assay was performed in clear bottom black Greiner 1536-well plates. Library compounds were measured for their ability to inhibit the reporter gene activity. Compounds were screened in a titration series in 1536-well format. The fluorescence intensity (405 nm excitation, 460/530 nm emission) was measured using an EnVision plate reader. Data was normalized relative to 9-cis-retinoic acid control (500 nM, 100%), and DMSO only wells (basal, 0%). Concentration-response titration points for each compound were fitted to the Hill equation yielding concentrations of half-maximal inhibition (IC50) and maximal response (efficacy) values. qHTS protocol for RXR-alpha beta-lactamase assay in antagonist mode [Step] [Parameter] [Value] [Description] 1. Reagent; 5 uL; 2500 cells/well 2. Incubation; 37 C for 4 hrs 3. Compounds; 23 nL; 0.59 nM to 92 uM 4. Controls (DMSO); 23 nL 5. Agonist (Stimulator); 1uL; 9-cis-retinoic acid at 500 nM and 100 nM final concentrations 6. Incubation; 37 C for 18 hrs 7. Detection reagent; 1 uL of CCF4-dye 8. Incubation; RT for 2 hrs 9. Detection; Fluorescence; Envision plate reader
For orientation: qHTS replaces the single test concentration by a dilution series.
As to `c1ccc(Nc2ccc(Nc3ccccc3)cc2)cc1`, the max response is -13.3%. Consider `CCCCCCCCCCCOC(=O)c1ccccc1C(=O)OCCCCCCCCCCC`, for which the max response was -3.34%. Turning to `CC(Cl)CCl` (stereo not given), the max response is -6.12%.

On to `Nc1ccc(Cl)c(Cl)c1`, for which the max response is -9.29%. The result for `Cc1ccc2c(C)cccc2c1` reads 4.66%; that for `CC(C#N)CCC#N` (stereo not given), -1.63%; that for `CCBr`, 2.77%. The result for `ClCC(Br)CBr` (stereo not given) reads 13.4%; that for `CC[N+](=O)[O-]`, 5.74%.

As to `N#CC(Cl)(Cl)Cl`, the max response is 11.1%.

`Oc1cccc(Cl)c1`: the max response was 4.02%.

With `COc1c(C(C)(C)C)cc([N+](=O)[O-])c(C)c1[N+](=O)[O-]`, the max response is -14.3%. For `OCCBr`, the max response was 2.44%. In the case of `CC(C)CC(C)N` (stereo not given) it was 1.28%; in that of `O=[N+]([O-])c1ccc2c3c(cccc13)CC2`, 28.1% and 10.3%.

Take `CCN(CC)CCO`: the max response is 35.6%.

Turning to `OC[P+](CO)(CO)CO`, the max response was -5.42% and -52.4%. Consider `O=[N+]([O-])c1ccccc1O`, for which the max response was -20.2%. For the compound `C=C(C)CCl`, the max response is 1.96%. The result for `C=CC(=O)OCC(CC)CCCC` (stereo not given) reads 4.48% and -16.9%; that for `CC(C)[C@]12CC(=O)[C@H](C)[C@H]1C2`, 7% and 0.913%. Turning to `O=P(OCCCl)(OCCCl)OCCCl`, the max response was 7.26%. In the case of `CCCBr` it was 1.56%.

For `Nc1cccc2ccccc12`, the max response is -9%. Take `Cc1cccc(C)c1N`: the max response is 17.5%. The result for `Nc1cc(Cl)ccc1O` reads -9.48%; that for `Cl/C=C/CCl`, 3.74%. In the case of `Nc1ccc(-c2ccccc2)cc1` it was -7.2%; in that of `O=C(Cc1ccccc1)OCc1ccccc1`, -5.19%. In the case of `Nc1ccc2ccccc2c1` it was -0.227%. Take `CCSC(=O)N1CCCCCC1`: the max response was -8.27% and -1.48%. In the case of `COC(=O)Nc1nc2ccccc2[nH]1`, the max response was -21.4%.

Regarding `Cc1ccc(N)c(N)c1`, the max response is -10.9%. As to `CC(C)OS(C)(=O)=O`, the max response is 0.937%. In the case of `Oc1cc(Cl)cc(Cl)c1` it was -5.58%; in that of `O=[N+]([O-])c1ccc(Cl)cc1`, 5.21% and -2.59%; in that of `N#C/C(N)=C(/N)C#N`, 2%. The result for `CCCCCc1cc(O)cc(O)c1` reads -16.8%. As to `CCOP(=O)(OCC)OCC`, the max response is 10.3% and -4.1%. The result for `Cc1ccc(N)cc1N` reads 9.25% and -0.891%.
